Experiment [1] in a line: Viability qHTS for spleen associated tyrosine kinase inhibitor (SYKi) drug resistant MV4-11 cells (AID 1963824). Note: nearly all actives have a fitted effect of over 35% in size. The following applies: SYKi-resistant MV4-11 viability, CellTiter-Glo, 72 h; series mostly up to 45 µM. In a few lines: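 CellTiter-Glo luminescence, read 10 min after reagent addition, reports viability after a 72 hr compound exposure. Cells are an MV4-11 line made resistant to SYK inhibition, seeded at 500 per well onto compound-containing plates.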
On the technique in general: In qHTS, concentration-response curves come from the screen itself.

The nature of experiment [2]: Cellular viability qHTS for adrenocortical cancer (ACC) cell line SW-13 (AID 1963989).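 For activity (max response): cells grown in serum-free medium with ITS supplement; % is set by controls: 0 for no effect and ±100 for the full control effect.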 Note: nearly all actives have a fitted effect of over 65% in size. The note with it: SW-13 ACC cells viability, CellTiter-Glo, 48 h; activity (max response): stronger effect = lower value. The procedure, abridged: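 Here, serum-free SW-13 cultures were dosed up to 46 uM. Following 48 h, ATP-dependent luminescence (CellTiter-Glo) reported viable cells, and logistic modeling produced IC50 values.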

Experiment [3] in a line: Cellular viability qHTS for adrenocortical cancer (ACC) cell line NCI-H295R (AID 1963990). Note: nearly all actives have a fitted effect of over 60% in size. The note with it: CellTiter-Glo ATP luminescence, 48 h; series mostly up to 46.1 µM. The procedure, abridged: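 Viability of NCI-H295R after 48 h of treatment (final up to 46 uM) measured through cellular ATP luminescence.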

Where “and” joins values, the source holds several entries; their conditions need not be identical. Identical values can stand only once. Inconclusive results are not listed. The source holds several records for some structures; these can differ, active in one and inactive in another. Calls of active or inactive are those of the source. Calls come from the whole dose curve; as a rule, active = well fitted curve in the direction sought with a large enough effect; inconclusive = small, poorly fitted or top-dose-only effect, or another doubt; inactive = no such curve, though single readings can be large; an effect the other way counts as inactive or inconclusive.
Potency is the fitted concentration of half-maximal effect.

On to `Oc1ccc(Cl)cc1Sc1cc(Cl)ccc1O`, for which the values for the Potency in experiment [1], in experiment [2] and in experiment [3] were 15 µM (active), 3.26 µM (active) and 4.11 µM (active), respectively.

Consider `Nc1ccc(O)cc1`, for which the Potency entry in experiment [1] and in experiment [3] was “inactive” each time. For the same molecule, in experiment [2], the activity (max response) is 0.149% (inactive).

As to `CS(=O)(=O)N1CCN(Cc2cc3nc(-c4cccc5[nH]ncc45)nc(N4CCOCC4)c3s2)CC1`, the Potency in experiment [1] is 461 nM (active) and 2.09 µM (active); in experiment [2], 17.8 µM (active); in experiment [3], 2.24 µM (active).

As for `CN(C)c1cc(NC(=O)CNC(C)(C)C)c(O)c2c1C[C@H]1C[C@H]3[C@H](N(C)C)C(=O)C(C(N)=O)=C(O)[C@]3(O)C(=O)C1=C2O`, the Potency result in experiment [1] and in experiment [3] was “inactive” in each case. In addition, the activity (max response) in experiment [2] is -8.31% (inactive).

Consider `CCCCOc1nc(N)c2c(n1)N(Cc1cccc(CN3CCCC3)c1)CC(=O)N2`, for which the Potency in experiment [1] is 23.5 µM (active). In addition, the activity (max response) in experiment [2] was -4.22% (inactive). Moreover, the Potency entry in experiment [3] is “inactive”.

As for `Cc1cc(-c2ccccc2)nnc1NCCN1CCOCC1`, the Potency entry in experiment [1] and in experiment [3] was “inactive” in each case. Moreover, the activity (max response) in experiment [2] is -11% (inactive).

Take `CC(C)[C@H](CO)Nc1nc(Nc2ccc(C(=O)O)c(Cl)c2)c2ncn(C(C)C)c2n1`: the Potency in experiment [1] was 16.6 µM (active). Also, the activity (max response) in experiment [2] was 10.6% (inactive). Besides, the Potency result in experiment [3] is “inactive”.

Consider `S=c1[nH]c2ccccc2s1`, for which the Potency in experiment [1] was 0.545 µM (active). In addition, the activity (max response) in experiment [2] is 3% (inactive). Moreover, in experiment [3], the Potency entry is “inactive”.

`COc1ccc2c(c1)CC[C@@H]1[C@@H]2CC[C@]2(C)[C@@H](NCCCCCCN3C(=O)C=CC3=O)CC[C@@H]12`: in experiment [1], the Potency was 5.25 µM (active). The activity (max response) in experiment [2] is -14.7% (inactive). For the same molecule, in experiment [3], the Potency entry was “inactive”.

`CN(C)/N=N/c1nc[nH]c1C(N)=O`: the Potency entry in experiment [1] and in experiment [3] was “inactive” throughout. In addition, in experiment [2], the activity (max response) was 10.5% (inactive).

As for `Cc1ccccc1N1CCN(CCc2nnc3n2CCCC3)CC1`, the Potency result in experiment [1] and in experiment [3] was “inactive” each time. Also, the activity (max response) in experiment [2] is 9.97% (inactive).

Turning to `CC(C)n1ncnc1-c1cn2c(n1)-c1ccc(O[C@@H](C)C(N)=O)cc1OCC2`, the Potency in experiment [1] was 4.68 µM (active); in experiment [3], 0.631 µM (active). In experiment [2], the activity (max response) was -4.9% (inactive).

As for `CC(C)n1c(=O)cc(N[C@@H](C)c2ccccc2)[nH]c1=O`, in experiment [1], the Potency is 11.8 µM (active). The activity (max response) in experiment [2] is 6.06% (inactive). For the same molecule, the Potency result in experiment [3] is “inactive”.

As for `COc1cc2c(cc1OC)CN(C(=O)[C@H](C)N[C@@H](CCc1ccccc1)C(=O)O)[C@H](C(=O)O)C2`, the Potency result in experiment [1] and in experiment [3] was “inactive” in each case. In experiment [2], the activity (max response) is 4.46% (inactive).

On to `Clc1cccc(C(c2ccc3nc[nH]c3c2)n2ccnc2)c1` (configuration not stated), for which, in experiment [1], the Potency entry is “inactive and 18.6 µM (active)”. The activity (max response) in experiment [2] is 10.9% (inactive) and -12.2% (inactive). For the same molecule, the Potency result in experiment [3] was “inactive”.

Take `O=C(Nc1ccc(C(=O)O)c(O)c1)c1ccccc1`: the Potency result in experiment [1] and in experiment [3] was “inactive” throughout. Further, the activity (max response) in experiment [2] was 1.55% (inactive).

Turning to `CCC1(c2cnc[nH]2)Cc2ccccc2C1`, the Potency result in experiment [1] and in experiment [3] was “inactive” each time. The activity (max response) in experiment [2] was -4.6% (inactive).

As to `CC(=O)O[C@]1(C(C)=O)CC[C@H]2[C@@H]3C=C(Cl)C4=CC(=O)CC[C@]4(C)[C@H]3CC[C@@]21C`, in experiment [1], the Potency was 11.9 µM (active). Besides, the activity (max response) in experiment [2] is -0.809% (inactive). The Potency result in experiment [3] is “inactive”.

For `Nc1ccc(O)c(C(=O)O)c1`, the Potency entry in experiment [1] and in experiment [3] was “inactive” in each case. Moreover, the activity (max response) in experiment [2] was 6.74% (inactive).

Consider `CC1(C)O[C@@H]2C[C@H]3[C@@H]4C[C@H](F)C5=CC(=O)C=C[C@]5(C)[C@H]4[C@@H](O)C[C@]3(C)[C@]2(C(=O)CO)O1`, for which the Potency in experiment [1] is 18.6 µM (active). In addition, the activity (max response) in experiment [2] is -3.16% (inactive) and 0.473% (inactive). In addition, the Potency result in experiment [3] was “inactive”.

In the case of `CNCCCOc1cc(F)c(-c2c(Cl)nc3ncnn3c2N[C@@H](C)C(F)(F)F)c(F)c1`, the Potency in experiment [1] was 0.0372 µM (active); in experiment [2], 0.0501 µM (active); in experiment [3], 0.112 µM (active).

For the molecule `CCc1nnc(NS(=O)(=O)c2ccc(N)cc2)s1`, the Potency result in experiment [1] and in experiment [3] was “inactive” in each case. The activity (max response) in experiment [2] is 4.19% (inactive).

In the case of `Cc1cc(/C=c2/sc3nc4ccccc4n3c2=O)c(C)n1-c1ccccc1`, the Potency in experiment [1] is 10.5 µM (active). The activity (max response) in experiment [2] was -15.5% (inactive). Also, the Potency entry in experiment [3] is “inactive”.

On to `COC(=O)C(c1ccccc1Cl)N1CCc2sccc2C1` (configuration not stated), for which the Potency result in experiment [1] and in experiment [3] was “inactive” each time. In addition, the activity (max response) in experiment [2] was 0.0767% (inactive).

With `CC[C@@H]1[C@H](F)C(=O)N[C@@H]1COc1nccc2cc(C(N)=O)c(OC)cc12`, the Potency in experiment [1] was 14.8 µM (active). Moreover, the activity (max response) in experiment [2] is -21.5% (inactive). Besides, in experiment [3], the Potency result was “inactive”.

For `CC(C)(C)NCC(O)COc1ccccc1OCC1CCCO1` (configuration not stated), the Potency in experiment [1] was 0.015 µM (active). The activity (max response) in experiment [2] was -5.68% (inactive). Also, the Potency entry in experiment [3] was “inactive”.

As for `NCc1ccc(S(N)(=O)=O)cc1`, the Potency entry in experiment [1] and in experiment [3] was “inactive” each time. For the same molecule, the activity (max response) in experiment [2] was -8.11% (inactive).

As to `CCN(c1cc(-c2ccc(CN3CCOCC3)cc2)cc(C(=O)NCc2c(C)cc(C)[nH]c2=O)c1C)C1CCOCC1`, the Potency in experiment [1] was 20.6 µM (active). In addition, the activity (max response) in experiment [2] is -2.62% (inactive). The Potency result in experiment [3] was “inactive”.

For `Oc1ccc(Cl)cc1Cc1cc(Cl)ccc1O`, the Potency in experiment [1] is 11.9 µM (active); in experiment [2], 5.17 µM (active); in experiment [3], 5.17 µM (active).
